Experimental data from PubChem BioAssay.
Several values for one entry are separate records, joined by “and”; a condition that tells them apart may be missing. Identical values can stand only once. Unmarked numbers belong to inactive results. Activity calls are given as the source filed them.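 Rule for the calls: active = thallium flux through the channel raised or lowered by more than 3 SD from vehicle-only wells, actives on both sides; inactive = the rest.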 Non-standard residues stand in square brackets, D forms with d. Residues, ends and D or L forms follow the SMILES beside them. pGlu = O=C1CC[C@@H](C(=O)O)N1; Thz = O=C(O)[C@@H]1CSCN1

test system: R275C/beta4; test: BK channel mutant inhibitors and activators – cell-based, U2OS BacMam, thallium flux, beta subunits, selectivity assay, profiling panel (AID 1259406); conditions: U2OS BacMam BK variants, at 30 µM;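 note: initial slope of Thallos dye fluorescence rise after thallium is added; log ratio against the mean of 0.3% DMSO vehicle wells on the same plate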

Row | SMILES | log fold change Tl+ flux
1 | O=C1CN2Cc3c(ccc(Cl)c3Cl)N=C2N1 | -0.00682
2 | COC(=O)C[C@](O)(CCCC(C)(C)O)C(=O)O[C@@H]1C(OC)=C[C@]23CCCN2CCc2cc4c(cc2[C@H]13)OCO4 | -0.045
3 | CNCC[C@H](Oc1cccc2ccccc12)c1cccs1 | 0.129 (active)
4 | O=c1[nH]c(=O)n(C2CCCO2)cc1F (stereo not given) | -0.0234
5 | CSc1nc2cc(Oc3cccc(Cl)c3Cl)c(Cl)cc2[nH]1 | 0.0585
6 | CN(C)CCc1c[nH]c2ccc(Cn3cncn3)cc12 | 0.00222
7 | COc1ccc(C[C@H](C)NC[C@@H](O)c2ccc(O)c(NC=O)c2)cc1 | 0.0483
8 | CC(C)C[C@H](NC(=O)[C@@H](O)[C@H](N)Cc1ccccc1)C(=O)O | 0.00103
9 | C[C@@H](c1ncncc1F)[C@](O)(Cn1cncn1)c1ccc(F)cc1F | -0.0222
10 | CN(C)CCCC1(c2ccc(F)cc2)OCc2cc(C#N)ccc21 (stereo not given) | 0.0241 and 0.0131
11 | CCOC(=O)c1ccc(OC(=O)CCCCCN=C(N)N)cc1 | -0.00905
12 | Cc1c(C(=O)NN2CCCCC2)nn(-c2ccc(Cl)cc2Cl)c1-c1ccc(I)cc1 | 0.0297
13 | CC(C)NCC(O)c1ccc(NS(C)(=O)=O)cc1 (stereo not given) | 0.0206
14 | O=C(NC(=O)c1ccccc1Oc1ccc(Cl)cc1Cl)Nc1cc(Cl)cc(Cl)c1 | 0.0362
15 | CC(=O)NC[C@H]1CN(c2ccc(N3CCOCC3)c(F)c2)C(=O)O1 | 0.00539
16 | CC(CCCCC(=O)Nc1ccc(C(F)(F)F)cc1)NCCc1cnc[nH]1 (stereo not given) | 0.0332
17 | O=C(c1ccc(OCCN2CCCCC2)cc1)c1c(-c2ccc(O)cc2)sc2cc(O)ccc12 | 0.0617
18 | O=C1CC[C@@H](C(=O)N2CSC[C@H]2C(=O)O)N1 ([pGlu]-[Thz]-OH) | -0.00158
19 | CN/C(=C\[N+](=O)[O-])NCCSCc1csc(CN(C)C)n1 | -0.00775
20 | CNCC[C@@H](Oc1ccccc1C)c1ccccc1 | 0.0404

Row | SMILES | log fold change Tl+ flux
21 | Cc1cccc(CCN2CCC(C(=O)c3ccc(NS(C)(=O)=O)cc3)CC2)n1 | 0.0164
22 | CN(C)CCOc1ccc(/C(=C(/CCCl)c2ccccc2)c2ccccc2)cc1 | -0.0377
23 | CC(C)(S)C(N)C(=O)O (stereo not given) | 0.0197
24 | CC[C@H]1OC(=O)[C@H](C)[C@@H](O[C@H]2C[C@@](C)(OC)[C@@H](O)[C@H](C)O2)[C@H](C)[C@@H](O[C@@H]2O[C@H](C)C[C@H](N(C)C)[C@H]2O)[C@](C)(O)C[C@@H](C)CN(C)[C@H](C)[C@@H](O)[C@]1(C)O | -0.073
25 | NCC(O)c1ccc(O)c(O)c1 (stereo not given) | 0.0502
26 | CN1CC(=O)N2[C@H](c3ccc4c(c3)OCO4)c3[nH]c4ccccc4c3C[C@@H]2C1=O | 0.0558
27 | COC(=O)c1sccc1NN=C(C)c1ccc(NC(=O)C(Cl)Cl)cc1 | -0.0101
28 | Cc1cnc(C(=O)NCCc2ccc(S(=O)(=O)NC(=O)NC3CCCCC3)cc2)cn1 | 0.0322
29 | C/C(=C\C(=O)OCCCCCCCCC(=O)O)C[C@@H]1OC[C@H](C[C@@H]2O[C@H]2[C@@H](C)[C@H](C)O)[C@@H](O)[C@H]1O | 0.0262
30 | FC(F)(F)c1cc(C=Cc2noc(-c3ccc(CN4CCCC4)cc3)n2)cc(C(F)(F)F)c1 | -0.00136
31 | C[C@H]1O[C@H](O[C@H]2[C@H](O)[C@@H](O)[C@@H](O[C@H]3[C@H](O)[C@@H](O)C(O)O[C@@H]3CO)O[C@@H]2CO)[C@H](O)[C@@H](O)[C@@H]1N[C@H]1C=C(CO)[C@@H](O)[C@H](O)[C@H]1O (stereo not given in full) | -0.0364
32 | CCCCN1CCCC1CNC(=O)c1cc(C#N)c2ccccc2c1OC (stereo not given) | -0.0283
33 | COc1ccc2[nH]c(S(=O)Cc3ncc(C)c(OC)c3C)nc2c1 (stereo not given) | 0.0354
34 | CN1[C@@H]2CCC[C@H]1CC(NC(=O)c1nn(C)c3ccccc13)C2 (stereo not given in full) | 0.0148
35 | COc1c(N2C[C@@H]3CCCN[C@@H]3C2)c(F)cc2c(=O)c(C(=O)O)cn(C3CC3)c12 | 0.0129
36 | CCN(CC)CC#CCOC(=O)C(O)(c1ccccc1)C1CCCCC1 (stereo not given) | 0.205 (active)
37 | COc1nc(C)nc(Cl)c1NC1=NCCN1 | -0.00418
38 | CC(Cc1ccc(O)c(O)c1)(NN)C(=O)O (stereo not given) | -0.024
39 | CSc1nc(C)nc(Sc2cccc(C(F)(F)F)c2)c1C#N | 0.00747
40 | Cc1cc2c(s1)Nc1ccccc1N=C2N1CCN(C)CC1 | -0.0479
